Screen size: about 140,000 compounds; about 4,300 (3.1%) were called active. Another 21% or so got no clear call; they are omitted. Only a selection was taken, and actives are over-represented in it overall. Unmarked numbers belong to inactive results.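 Rule for the calls: active = readout at or below -70, meaning at least 70% loss of cells showing the perinucleolar compartment, a nuclear body marking cancer cells; inconclusive = readout between -30 and a set limit; inactive = the rest.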
Test: High Content Assay for Compounds that inhibit the Assembly of the Perinucleolar Compartment;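 note: plate controls were DMSO wells for no effect and camptothecin positive control wells for full effect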
Settings: PC3M PTB-GFP, PNC prevalence imaging, 16 h; at 10 µM; stronger effect = lower value
How it was run: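 PC3M cells stably expressing PTB-GFP, 750–1000 cells/well, treated 16 h at 37 °C with compound (23 nl of library stock), in duplicate. After paraformaldehyde fixation and Hoechst stain, imaged at 20x; PNC prevalence scored by image analysis.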

SMILES | activity change (PNC), negative = inhibition
COC(=O)C1=C(C(=O)OC)C2(OC1c1ccc(Br)cc1)C(=O)c1ccccc1C2=O (stereo not given) | -100% (active)
C=CCn1c(N)cc(=O)nc1SCC(=O)Nc1cccc2ccccc12 | 69%
Cc1cccc(OP(=O)(Nc2c(C)n(C)n(-c3ccccc3)c2=O)Oc2cccc(C)c2)c1 | -6.43%
CC1=C(C(=O)Nc2ccccc2)C(c2cccs2)C(C#N)=C(SCC#N)N1 (stereo not given) | -107% (active)
CCCCCOc1ccc(/C=C/C(=O)NCCc2nc3ccccc3[nH]2)cc1OC | 37%
O=C(COC(=O)/C=C/c1ccc(S(=O)(=O)N2CCCCCC2)cc1)NCc1ccccc1Cl | 0.0752%
COc1ccc(C(=O)Nc2nc(-c3ccc(OC)cc3)c(-c3ccc([N+](=O)[O-])cc3)s2)cc1 | -23.3%
CCC(C)NC(=O)c1ccc(N2CCC3(CC2)OCCO3)c([N+](=O)[O-])c1 (stereo not given) | 36.6%
COc1cccc2c(O)cc(=O)n(C)c12 | 3.35%
COc1ccc(NC(=O)c2ccc(C#CC(C)(C)O)cc2)cc1 | -12.4%
CN(c1ccccc1)S(=O)(=O)c1ccc(Cl)c(C(=O)NCCc2c[nH]c3ccccc23)c1 | -83.7% (active)
OC(COCC1COc2ccccc2O1)CN1CCN(c2ccc(F)cc2)CC1 (stereo not given) | -2.15%
CC(C)c1nccn1S(=O)(=O)c1cc([N+](=O)[O-])ccc1Cl | 2.64%
CC(Sc1cccc[n+]1[O-])C(=O)Nc1cccc(S(=O)(=O)N2CCOCC2)c1 (stereo not given) | -7.27%
C/C(=N/NC(=O)c1ccc(Br)o1)c1ccc(C)o1 | -24.9%
O=C(NC1CCC(O)CC1)c1ccc(S(=O)(=O)NCc2ccco2)cc1 (stereo not given) | -13.5%
Cc1cc(C)cc(NC(=S)NCCc2c[nH]c3ccccc23)c1 | 22.2%
COc1cccc(NC(=O)CC(c2ccc(OC(C)C)cc2)c2ccccc2OC)c1 (stereo not given) | 21%
COc1ccnc(Oc2ccccc2)n1 | -12.4%
CCCOc1ccc(NC(=O)CC2C(=O)N(C)C(=S)N2Cc2ccc3c(c2)OCO3)cc1 (stereo not given) | -134% (active)
O=C(NC1CC1)c1cccc(Br)c1 | 8.13%
C=CCNC(=S)NNC(=O)c1ccc(Br)o1 | -23.4%
CCNc1nc(NC(C)C)nc(N2CC(=O)N(CC(=O)OCC)C2=N)n1 | 3.87%
COc1ccc2c(c1)C(SCC(=O)NCc1ccccc1)CC(C)(C)O2 (stereo not given) | 27.2%
CCCCOc1ccc(C(=O)NCC(=O)OCC(=O)N2CCN(S(=O)(=O)c3ccc(C)cc3C)CC2)cc1 | 24.8%
